Data taken from PubChem BioAssay (Tox21).
Values joined by “and” are separate entries in the source; they are usually repeats but may differ in a detail not shown here. Identical values can stand only once. Inconclusive results are not listed. Where a call stands in place of a potency, no number is given. Where a structure was tested more than once in an assay, its records may differ in their call. Active and inactive are the calls of the source. Calls come from the whole dose curve; as a rule, active = well fitted curve in the direction sought with a large enough effect in the repeat runs; inconclusive = weak or mixed curves; inactive = no such curve, though single readings can be large; an effect the other way counts as inactive or inconclusive.

Key:
[1] = A CellTox Green Cytotoxicity Assay to monitor cytotoxicity in HEK293 cells - 32 hour (AID 1224881); note: nearly all actives have a fitted effect of over 40% in size
Method in brief: (§1)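 Homogeneous no-lysis format: HEK293 cell suspension mixed with CellTox Green reagent, seeded, incubated 5 h at 37 C/5% CO2, then dosed by pintool with compound in DMSO.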

[2] = A CellTox Green Cytotoxicity Assay to monitor cytotoxicity in HepG2 cells - 0 hour (AID 1224882); note: nearly all actives have a fitted effect of over 35% in size
Method in brief: (§2)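 Fluorescent DNA-binding dye, 600 HepG2 cells/well, 5 h preincubation then compound in DMSO; same plates read at 0–40 h, 37 C.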

[3] = A CellTox Green Cytotoxicity Assay to monitor cytotoxicity in HepG2 cells - 32 hour (AID 1224883); note: nearly all actives have a fitted effect of over 50% in size
Method in brief: as §2

[4] = A CellTox Green Cytotoxicity Assay to monitor cytotoxicity in HEK293 cells - 8 hour (AID 1224884); note: nearly all actives have a fitted effect of over 35% in size
Method in brief: as §1

[5] = qHTS RealTime-Glo MT Cell Viability Assay in HepG2 cells - 16 hour (AID 1224885); note: nearly all actives have a fitted effect of over 50% in size
Method in brief: (§3)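 Tox21 10K library screened in qHTS format on HepG2 cells carrying RealTime-Glo reagents. Compounds were added after a 5 h preincubation, and the luminescent signal from continuous culture was measured repeatedly during 40 h treatment.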

[6] = qHTS RealTime-Glo MT Cell Viability Assay in HEK293 cells - 8 hour (AID 1224887); note: nearly all actives have a fitted effect of over 50% in size; for activity change, negative = cytotoxicity: top concentration of the series differs between compounds
Method in brief: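 Measured as luminescence from the same continuously cultured HEK293 wells at successive time points (0, 8, 16, 24, 32, 40 h) after compound addition. Reagent present from seeding; dosing at 5 h; incubation 37 C.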

[7] = A CellTox Green Cytotoxicity Assay to monitor cytotoxicity in HEK293 cells - 16 hour (AID 1224888); note: nearly all actives have a fitted effect of over 35% in size
Method in brief: as §1

[8] = qHTS RealTime-Glo MT Cell Viability Assay in HepG2 cells - 0 hour (AID 1224889); note: nearly all actives have a fitted effect of over 50% in size
Method in brief: as §3

[9] = qHTS RealTime-Glo MT Cell Viability Assay in HEK293 cells - 24 hour (AID 1224886); note: nearly all actives have a fitted effect of over 50% in size; for activity change, negative = cytotoxicity: top concentration of the series differs between compounds
Method in brief: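 Luminescence generated by NanoLuc from substrate produced by living HEK293 cells served as the viability signal. Each value reflects the reading at its stated time point during continuous 40 h compound exposure at 37 C.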

[10] = A CellTox Green Cytotoxicity Assay to monitor cytotoxicity in HepG2 cells - 8 hour (AID 1224890); note: nearly all actives have a fitted effect of over 45% in size
Method in brief: as §2
Potency is the fitted concentration of half-maximal effect.

Compound | Potency [1] | Potency [2] | Potency [3] | Potency [4] | Potency [5] | Potency [6] | Potency [7] | Potency [8] | Potency [9] | Potency [10] | activity change, negative = cytotoxicity [8]
O=c1cc(-c2ccc(O)cc2)oc2cc(O)cc(O)c12 | inactive | inactive | inactive and 38.9 µM (active) | inactive | inactive | inactive | inactive | inactive |  |  | 
NNC(=O)c1cccc(C(=O)NN)c1 | inactive | inactive | inactive | inactive | inactive | inactive | inactive | inactive | inactive | inactive | 
C=CC(=O)OCC(CO)(COC(=O)C=C)COC(=O)C=C | 15.5 µM (active) | inactive | 9.81 µM (active) | inactive | 13.9 µM (active) and 11 µM (active) | 6.19 µM (active) and inactive | inactive | inactive | 4.91 µM (active) | inactive | 
CN(C)CCCOC1(Cc2ccccc2)CCCCCC1 | inactive | inactive | inactive | inactive | inactive | inactive | inactive | inactive | inactive | inactive | 
O=c1[nH]cnc2nc[nH]c12 | inactive | inactive | inactive | inactive | inactive |  | inactive | inactive | inactive |  | 
CCOC(=O)/C=C(C)/C=C/C=C(C)/C=C/c1c(C)cc(OC)c(C)c1C | inactive | inactive | inactive | inactive | inactive | inactive | inactive | inactive |  | inactive | 
OCCN1CCN(CC/C=C2/c3ccccc3Sc3ccc(C(F)(F)F)cc32)CC1 | 26.8 µM (active) | inactive | 15.1 µM (active) | 23.9 µM (active) | 23.9 µM (active) |  | 26.8 µM (active) |  | 19 µM (active) | 23.9 µM (active) | 
Cc1c(C)c2c(c(C)c1O)CCC(C)(COc1ccc(CC3SC(=O)NC3=O)cc1)O2 (centres undefined) | inactive | inactive | inactive | inactive | inactive |  | inactive |  | 43.6 µM (active) | inactive | 
Clc1ccc2nsnc2c1NC1=NCCN1 | inactive | inactive | inactive | inactive | inactive | inactive | inactive | inactive | inactive | inactive | 
[Cl][Bi]([Cl])([c]1ccccc1)([c]1ccccc1)[c]1ccccc1 | 24.4 µM (active) | inactive | 6.13 µM (active) | 43.4 µM (active) | 7.71 µM (active) |  | 43.4 µM (active) |  | 3.07 µM (active) | 15.4 µM (active) | 
CC(C)(C)C(=O)OCOC(=O)[C@@H]1N2C(=O)[C@@H](NC(=O)[C@H](N)c3ccccc3)[C@H]2SC1(C)C | inactive | inactive | inactive | inactive | inactive | inactive | inactive |  | inactive | inactive | 
CC(C)n1nc(-c2cc3cc(O)ccc3[nH]2)c2c(N)ncnc21 | inactive | inactive | 23.9 µM (active) | inactive | inactive |  | inactive | inactive | 0.301 µM (active) |  | 
Cc1cccc(S(=O)(=O)O)c1C | inactive | inactive | inactive | inactive | inactive | inactive | inactive | inactive | inactive | inactive | 
CC1=C(/C=C/C(C)=C/C=C/C(C)=C/C=O)C(C)(C)CCC1 | 38.7 µM (active) | inactive | 48.7 µM (active) | 48.7 µM (active) | 48.7 µM (active) |  | 43.4 µM (active) |  | 17.3 µM (active) |  | 
CCCCCCCCCCCC[N+](C)(C)CCCCCCCCCCCC | 15.5 µM (active) | inactive | 7.76 µM (active) | 19.5 µM (active) | 8.71 µM (active) | 17.4 µM (active) | 17.4 µM (active) |  | 6.92 µM (active) | 19.5 µM (active) | 
Clc1ccccc1C(c1ccccc1)(c1ccccc1)n1ccnc1 | 43.6 µM (active) and inactive | inactive | 19.5 µM (active) and inactive | inactive | 24.5 µM (active) and inactive | 24.5 µM (active) |  | inactive | 21.9 µM (active) and 6.01 µM (active) | 49 µM (active) and inactive | 
CCCCCCCC[P+](CCCCCCCC)(CCCCCCCC)CCCCCCCC | 4.87 µM (active) | inactive | 10.9 µM (active) | 10.9 µM (active) | 17.3 µM (active) | 6.13 µM (active) | 10.9 µM (active) |  | 1.73 µM (active) | 17.3 µM (active) | 
CCC(C)(C)C1CCCCC1OC(C)=O (centres undefined) | inactive | inactive | inactive | inactive | inactive | inactive | inactive |  | inactive | inactive | 
[Cl][Au]([Cl])[Cl] | 19.5 µM (active) | inactive | 11 µM (active) | inactive | 15.5 µM (active) |  | 49 µM (active) | inactive | 3.89 µM (active) |  | 
O=C(NO)C1(NS(=O)(=O)c2ccc(Oc3ccc(F)cc3)cc2)CCOCC1 | inactive | inactive | inactive | inactive | inactive |  | inactive | inactive | inactive | inactive | 
Cc1cc(O)c2ccccc2c1O | 9.52 µM (active) | inactive | 13.4 µM (active) | 9.52 µM (active) | 13.4 µM (active) |  | 9.52 µM (active) |  | 7.56 µM (active) | 21.3 µM (active) | 
O=C(O)c1cc(O)c2c(c1)C(=O)c1cccc(O)c1C2=O | inactive | inactive | inactive | inactive | inactive |  | inactive | inactive | inactive | inactive | 

Compound | Potency [1] | Potency [2] | Potency [3] | Potency [4] | Potency [5] | Potency [6] | Potency [7] | Potency [8] | Potency [9] | Potency [10] | activity change, negative = cytotoxicity [8]
CN(C)[C@@H]1C(=O)C(C(N)=O)=C(O)[C@@]2(O)C(=O)C3=C(O)c4c(O)cccc4C[C@H]3C[C@@H]12 | inactive | inactive | inactive | inactive | inactive | inactive | inactive | inactive | inactive | inactive | 
COC(=O)C1=C(C)NC(C)=C(C(=O)OCC(C)C)C1c1ccccc1[N+](=O)[O-] (centres undefined) | 49 µM (active) and inactive | inactive | inactive | inactive | 43.6 µM (active) |  | inactive | 21.9 µM (active) | 24.5 µM (active) | inactive | 
c1ccc(CSCc2ccccc2)cc1 | inactive | inactive | inactive | inactive | inactive |  | inactive | inactive | inactive | inactive | 
[O-][n+]1ccccc1SSc1cccc[n+]1[O-] | 2.93 µM (active) | 11.7 µM (active) | 0.585 µM (active) | 10.4 µM (active) | 0.233 µM (active) |  | 8.27 µM (active) |  | 1.31 µM (active) | 10.4 µM (active) | -1.89% [at 15.8 µM] (inactive)
Cc1cccc(CN2CCN(C(c3ccccc3)c3ccc(Cl)cc3)CC2)c1 (centres undefined) | inactive | inactive | inactive | inactive | inactive |  | inactive | inactive | inactive | inactive | 
COc1c(C)c2c(c(O)c1C/C=C(\C)CCC(=O)O)C(=O)OC2 | inactive | inactive | inactive | inactive | inactive |  | inactive | inactive | inactive | inactive | 
CC[C@H](c1ccc(O)cc1)[C@@H](CC)c1ccc(O)cc1 | 38.9 µM (active) and inactive | inactive | 43.6 µM (active) | inactive | inactive |  | inactive | inactive | 24.5 µM (active) | 54.9 µM (active) and inactive | 
CSc1cnc(C)cn1 | 89.4 µM (active) | 56.4 µM (active) | 63.3 µM (active) | 63.3 µM (active) | inactive |  | 89.4 µM (active) | inactive | inactive | 56.4 µM (active) | 
CN(C)c1ccc(SC#N)cc1 | inactive | inactive | inactive | inactive | inactive |  | inactive | inactive | inactive | inactive | 
Nc1ccc2c3c(cccc13)-c1ccccc1-2 | 44.1 µM (active) | 24.8 µM (active) | 44.1 µM (active) | 44.1 µM (active) | inactive | 19.7 µM (active) | 44.1 µM (active) |  | 24.8 µM (active) | 39.3 µM (active) | 
CC[C@@]1(O)C(=O)OCc2c1cc1n(c2=O)Cc2c-1nc1ccccc1c2/C=N/OC(C)(C)C | inactive | inactive | 1.07 µM (active) | inactive |  |  | inactive | inactive | 0.0239 µM (active) | inactive | 
O=C(Nc1cccc([N+](=O)[O-])c1)c1cc2ccccc2cc1O | inactive | inactive | inactive | inactive | inactive | inactive | inactive |  |  | inactive | 
CCCCCOc1ccccc1/C(=C\SC)n1ccnc1 | inactive | inactive | inactive | inactive | inactive |  | inactive | inactive |  |  | 
O=c1cccccc1O | inactive | inactive | inactive | inactive | inactive | inactive | inactive | inactive |  | inactive | 
Cc1cc(=O)oc2cc(N(C)C)ccc12 | inactive | inactive | inactive | inactive |  |  | inactive |  |  | inactive | 
CCCCCCC[N+](CC)(CC)CCCCc1ccc(Cl)cc1 | 5.35 µM (active) | inactive | 23.9 µM (active) | inactive |  |  | inactive | inactive |  | inactive | 
Cc1[nH]nc2c1N=C(c1ccccc1Cl)c1cc([N+](=O)[O-])ccc1N2 | inactive | inactive | inactive | inactive | inactive | inactive | inactive | inactive |  | inactive | 
Nc1c2ccccc2nc2ccccc12 | 43.1 µM (active) | inactive | 12.1 µM (active) and 10.7 µM (active) | inactive |  |  | inactive | inactive | 7.66 µM (active) and 21.3 µM (active) |  | 
NNc1nc(-c2ccccc2)cs1 | inactive | inactive | inactive | inactive | inactive |  | inactive | inactive |  |  | 
Oc1cccc(-c2c3nc(c(-c4cccc(O)c4)c4ccc([nH]4)c(-c4cccc(O)c4)c4nc(c(-c5cccc(O)c5)c5ccc2[nH]5)CC4)C=C3)c1 | inactive | inactive | inactive | inactive |  | 23.9 µM (active) | inactive | inactive | 23.9 µM (active) | inactive | 
Cn1cc(C(=O)[C@@H]2CCc3nc[nH]c3C2)c2ccccc21 | inactive | inactive | inactive | inactive | inactive |  | inactive | inactive |  | inactive | 
